# Source: PubChem BioAssay
# tim23-1 inh = tim23-1 yeast growth inhibition | inhibition, % at 20 µM | AID 463212 | S. cerevisiae tim23-1 growth, BacTiter-Glo luminescence, 24 h | 330,000 compounds, 1.3% hits;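 active = growth inhibition of the mutant yeast at or above 50%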;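 also: temperature-sensitive mutant grown at 25 °C; plate controls were DMSO-treated mutant yeast for no effect and medium wells lacking yeast for full effect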
# PfHsp90 set2 = reduces growth (ATP signal) of yeast expressing P. falciparum Hsp90; AID 504621; S. cerevisiae expressing PfHsp90, BacTiter-Glo ATP, 48 h; yeast lacking PDR1 and PDR3 efflux regulators; inhibition, % at 9.4 µM; 310,000 compounds, 0.32% hits;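 active = every replicate shows inhibition above about 80%, whatever the replicate mean, limit read from the data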;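 also: 0% = DMSO neutral controls and 100% = 20 µM radicicol positive controls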
# tim10-1 inh = tim10-1 yeast growth inhibition | S. cerevisiae tim10-1 ts strain growth, BacTiter-Glo, 24 h | inhibition, % at 20 µM | 330,000 compounds, 2.2% hits;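 active = inhibition of at least 40%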;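 also: mutant grown at 25 °C; 0% = DMSO wells with yeast and 100% = wells holding no yeast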
# Mot1-301 SUMO = blocks SUMOylation pathway, rescuing yeast Mot1-301 growth; AID 2716; 320,000 compounds, 1% hits; growth rescue, % at 18.8 µM; S. cerevisiae Mot1-301 growth rescue, ATP luminescence, 38.5C; percent above DMSO median, 100 means doubled;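 active = every valid replicate shows activation above 250% relative to neutral control wells; inactive = the rest, any valid replicate at or below 250%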;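 also: OY570 slx delta 5 strain wells were the positive control but not used for scaling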
# TIM10 inh = TIM10 yeast growth inhibition | S. cerevisiae TIM10 strain growth, BacTiter-Glo luminescence, 24 h | inhibition, % at 10 µM | 330,000 compounds, 1.4% hits | AID 463195;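 active = inhibition of 40% or more at the single tested concentration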;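 also: wild-type TIM10 isogenic control strain grown at permissive 25 °C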
# TIM10 conf = confirmation of TIM10 yeast growth inhibitors. shares compounds with TIM10 inh. S. cerevisiae tim10 strain growth, BacTiter-Glo luminescence, 24 h. inhibition, % at 10 µM. 4,600 compounds, 63% hits. AID 463215;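 active = inhibition of yeast growth at or above a set limit in either of two replicates at 10 µM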;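 also: this counterscreen used the strain with wild-type TIM10; 0% = yeast with DMSO and 100% = medium wells lacking yeast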
# Numbers without * were called inactive; nt = not tested or not shown. Hits are enriched below; roughly 4.4% of the tested compounds scored in any of these assays.
SMILES,tim23-1 inh,PfHsp90 set2,tim10-1 inh,Mot1-301 SUMO,TIM10 inh,TIM10 conf
CN1/C(=C\C(=S)NC(=O)c2ccccc2Cl)C(C)(C)c2ccccc21,50,0,36,-15,40*,15
CC1Cc2ccccc2N1C(=O)C1CCCN(S(=O)(=O)c2cccc3nsnc23)C1 (stereo unspecified),33,-8,34,-13,44*,-27
c1ccc(-c2onc3cc4c(cc23)OCCO4)cc1,-3,-16,33,38,44*,52*
CC(C)CNc1nnnc2c1sc1nc(N3CCOCC3)c3c(c12)CC(C)(C)SC3,4,-45,37,7,40*,21
Oc1ccc(Cl)cc1CNc1ccc(Br)cn1,31,nt,34,25,47*,23
Cc1ccc(Oc2nc3c(C)cccn3c(=O)c2/C=C(\C#N)C(N)=O)cc1,23,-12,14,205,16,nt
CCOC(=O)c1c(CN2CCOCC2)n(-c2ccccc2)c2cc(Br)c(O)c(CN(C)C)c12,35,-10,38,-15,57*,40*
COc1ccc(C(=O)n2cnc3ccccc32)cc1[N+](=O)[O-],11,-7,1,12,-7,nt
O=C(/C=C/c1ccccc1O)c1ccccc1,nt,15,nt,nt,nt,nt
COc1ccccc1C(=O)Oc1ccccc1C(=O)Nc1ccccc1,49,3,7,-21,41*,31
Cc1ccccc1NC(=O)NCCCCc1ccccc1,-1,-9,15,-8,4,nt
CC(=Nc1ccccc1)C1=C(O)C(CC(C)C)NC1=O (stereo unspecified),nt,3,nt,nt,nt,nt
Cc1cc(O)cc2c(=O)c3ccccc3sc12,21,-10,36,-6,60*,55*
CCOc1ccc(C(=O)O/N=C(\N)c2ccccn2)cc1OCC,29,-7,28,8,13,nt
CN(C)c1ccc(-n2cc3c(=O)n(C)c(=O)n(C)c3c2)cc1,21,1,25,20,8,nt
O=C(CCc1nc2ccccc2s1)Nc1ccccc1,37,2,12,-9,47*,1
CC(C)CCNC(=O)c1ccc(C2SCC(=O)N2Cc2ccco2)cc1 (stereo unspecified),6,5,26,1,54*,2
CCSc1ncccc1-c1nc2ccccc2[nH]1,39,-23,15,9,43*,17
COc1ccc(-n2cnc3cc(NC(=O)c4ccco4)ccc32)cc1,29,6,29,-28,66*,54*
O=C(NC(=S)Nc1ccc(Cc2ccncc2)cc1)c1ccccc1,30,-74,29,59,51*,-29
O=C(C1CC1)N1CCc2cc(Br)cc(S(=O)(=O)N3CCCCCC3)c21,-33,nt,-2,-6,47*,-66
CCOc1cc(C(=S)N2CCOCC2)ccc1OC(=O)c1ccccc1,37,-14,22,1,5,nt
O=C(Nc1ccc2c(c1)nc1n2CCOC1)c1ccccc1,44,3,35,2,63*,47*
COc1ccc(C(=O)Nc2ccccc2C(=O)NCc2cccnc2)cc1OC,4,-2,-1,1,8,nt
Cc1onc(-c2ccccc2)c1C(=O)OCC(=O)N(C)c1c(N)n(Cc2ccccc2)c(=O)[nH]c1=O,-2,10,3,3,1,nt
SMILES,tim23-1 inh,PfHsp90 set2,tim10-1 inh,Mot1-301 SUMO,TIM10 inh,TIM10 conf
C=CCn1cccc(C(=O)Nc2ccc(SC)cc2)c1=O,39,-5,28,-9,5,nt
CC(NC(=O)c1cc(S(=O)(=O)N2CCOCC2)ccc1N1CCCC1)c1ccc(Cl)c(Cl)c1 (stereo unspecified),-9,nt,-8,19,0,nt
CN1CCN(c2nc(-c3cccs3)cs2)CC1,-23,-14,2,-2,12,nt
Cn1cc(CN2CCC(n3nccc3NC(=O)C3CCCC3)CC2)cn1,8,2,-6,5,-7,nt
Cc1cn2c(=O)c(C(=O)N3CCN(c4ccccc4Cl)CC3)cnc2s1,8,20,7,3,-15,nt
C=C(C)COc1ccc(-c2[nH]ncc2-c2ccc(Br)cc2)c(O)c1,27,6,-7,-6,49*,-18
CCC(C)[C@H](NC(=O)[C@@H]1CSC2c3ccccc3C(=O)N21)C(=O)N1CCCCC1 (stereo partly specified),5,6,7,1,5,nt
COc1ccc(/C=C/C(=O)OCC(=O)NC(C)CCc2ccccc2)cc1OC (stereo unspecified),11,-8,-6,17,10,nt
CCC(Cc1ccccc1)n1c(=S)[nH]c2ccccc2c1=O (stereo unspecified),24,-37,34,8,50*,38*
Nc1nc(SCc2ccc(Br)cc2)c2ncn(C3OC(CO)C(O)C3O)c2n1 (stereo unspecified),nt,-29,nt,nt,nt,nt
O=C(NNS(=O)(=O)c1ccccc1Cl)c1nn(-c2ccc(F)cc2)ccc1=O,-6,1,-3,-1,0,nt
Nc1ncnc2c1ncn2[C@@H]1O[C@H](CNCc2ccc(-c3cc(C(F)(F)F)ccc3Cl)o2)[C@@H](O)[C@H]1O,27,-4,9,nt,1,nt
COc1ccc(-c2cc(C(=O)N3CC4(C)CC3CC(C)(C)C4)no2)cc1 (stereo unspecified),20,12,26,-1,9,nt
CCOC(=O)CC1=NN(c2ccccc2)C(=O)/C1=C\c1ccc(OC)cc1OC,47,-2,36,-1,48*,29
CC(Oc1ccc(Br)cc1)C(=O)N(C)CC(=O)Nc1ccc(N2CCOCC2)cc1 (stereo unspecified),-21,2,-15,-10,-7,nt
Cc1ccc(S(=O)(=O)/N=C(/Nc2c(C)cccc2C)c2ccccc2)cc1,19,0,11,-6,0,nt
COc1ccc(S(=O)(=O)n2nc(OC(=O)C3CCCCC3)cc2N)cc1,26,-1,38,23,46*,-14
O=C(COc1cccc2ccccc12)Nc1nc2ccccc2[nH]1,20,-11,15,137,41*,20
Cc1ccc(CN2CCN(/N=C\C(Br)=C\c3ccccc3)CC2)cc1,22,14,38,13,44*,23
O=C(NC(=S)Nc1ccccn1)c1ccc(-c2ccccc2)cc1,24,7,26,-3,-3,nt
Clc1ccc(OCc2nc(-c3ccccn3)n[nH]2)cc1,48,-10,21,82,14,nt
Cc1ccc(NC(=O)COC(=O)Cc2cccs2)cc1S(=O)(=O)N1CCOCC1,9,-1,1,12,97*,-6
CC(/C=N/NC(=O)c1ccncc1)=C\c1ccccc1,10,13,2,120,5,nt
Cc1c(C(=O)Nc2ccccn2)sc2nc3n(c(=O)c12)CCC3,24,-22,9,1,6,nt
CCCCCCCCCCCCCCCC[n+]1ccc(C(N)=O)cc1,42,104*,-12,45,48*,-7
